Data: PubChem BioAssay AID463173 (ICCB-Longwood Screening Facility, Harvard Medical School, 2010)
Screen size: about 52,000 compounds; about 4,300 (8.3%) were called active. This excerpt belongs to a sample that is enriched for actives. A number with no mark means an inactive call. No stated cut-off is given here; in the data, active means survival mostly below about 52% (no sharp cut-off); inactive means mostly above about 56%.

Each molecule was assayed on DeltatarO mutant (assay: growth inhibition of S. aureus wild type versus tarO mutant, primary screen, teichoic acid synthesis inhibitors, RN4220, OD600 (AID 463173)). Conditions: OD600, 18 h, stronger effect = lower value, screened at 18.75 µg/mL (by protocol).

| SMILES | survival |
| --- | --- |
| CN1CC(C(=O)O)CC1=O (stereo not given) | 83% |
| CN(c1ccccc1)S(=O)(=O)c1nnc(NC(=O)COc2ccccc2)s1 | 56% |
| O=C(NCC(c1ccco1)S(=O)(=O)c1cccs1)c1ccc(Cl)cc1 (stereo not given) | 102% |
| COc1ccc(Br)cc1[C@@H]1Nc2ccc(C(=O)O)cc2[C@@H]2C=CC[C@@H]21 | 36% (active) |
| COc1ccc(/C=C/C(=O)Nc2nc3n(n2)C(c2ccc(F)cc2)C=C(c2ccccc2)N3)cc1 (stereo not given) | 42% (active) |
| COc1ccc(CNC(=O)c2oc3c(c2C)-c2nn(Cc4ccccc4Cl)cc2CC3)cc1 | 89% |
| CCC(=O)N1CCc2cc(CNS(=O)(=O)c3ccc(NC(=O)CC(C)C)cc3)ccc21 | 86% |
| Cc1ccc2onc(CC(=O)N3CCN(c4ccc(Cl)cc4)CC3)c2c1 | 30% (active) |
| Cc1ccc(C(c2nnnn2Cc2ccccc2)N2CCC(C)CC2)cc1 (stereo not given) | 70% |
| COc1ccc(CNC(=O)c2ccc3c(c2)N(C)C(=O)C2CCCCN32)cc1OC (stereo not given) | 75% |
| COc1ccc(OCCn2nnc3sc4c(c3c2=O)CCCC4)cc1 | 83% |
| CCc1ccc(C(=O)c2cn(CC(=O)Nc3ccc4c(c3)OCCO4)c3ccc(CC)cc3c2=O)cc1 | 72% |
| COc1ccccc1NC(=O)c1ccc(CN2C(=O)C(C)=C(c3ccc(C)c(C)c3)S2(=O)=O)cc1 | 83% |
| COc1ccccc1CNC(=O)COCc1cc(-c2ccc3c(c2)OCO3)on1 | 25% (active) |
| O=C1OC(C(=O)Nc2cccc(Br)c2)Cc2ccccc21 (stereo not given) | 54% |
| CCC(Cn1nnc2ccccc2c1=O)NC(=O)Nc1ccccc1Cl (stereo not given) | 85% |
| Cc1ccc(C(=O)/C=C/c2cn(CC(O)CN3CCc4ccccc43)c3ccccc23)cc1 (stereo not given) | 73% |
| COC(=O)CC(=O)CSc1nc(C)cc(C)c1C#N | 80% |
| CCOC(=O)N1CCN(C(=O)c2ccc3c(c2)N(Cc2cccc(Cl)c2)C(=O)c2ccccc2S3=O)CC1 (stereo not given) | 102% |
| COc1ccccc1CNC(=O)c1ccc(-c2nc(CS(=O)(=O)c3ccc(C)cc3)c(C)o2)cc1 | 73% |
| O=c1cc(COc2ccccc2Cl)nc2scc(-c3ccccc3)n12 | 81% |
| COC(=O)c1cnc(N2CCN(c3ccc(F)cc3)CC2)c2ccccc12 | 80% |
| COc1ccccc1NC(=O)c1c(NC(=O)Cc2ccccc2)sc2c1CCC(C(C)(C)C)C2 (stereo not given) | 126% |

| SMILES | survival |
| --- | --- |
| NNC(=O)CSc1c(-c2cccs2)[nH]c2ccccc12 | 84% |
| Cc1ccc(-c2noc(CN(C(=O)COc3cc(C)cc(C)c3C)C(C)C)n2)cc1 | -3% (active) |
| O=C(Cn1c(SCC(=O)N2CCc3ccccc32)nc2ccccc21)NC1CC1 | 77% |
| Cn1c(SCC(=O)N2CCOCC2)ncc(C(=O)Nc2ccc(F)cc2)c1=O | 87% |
| CN1C(=O)CSC1=Nc1cccc(C(=O)O)c1 | 89% |
| COc1cccc(-n2c(=O)c3sc4ccccc4c3n(CC(=O)NC3CCCCC3)c2=O)c1 | 126% |
| O=C(C1CC1)N1c2ccccc2Sc2ccccc21 | 73% |
| Cc1cccc(NC(=O)c2ccc(-c3ccccc3)s2)c1 | 82% |
| C=CCn1c(SCC(=O)c2cccs2)nc2sc(C)cc2c1=O | 93% |
| CCOc1ccccc1NC(=O)c1c(C)cc(C)nc1SCC(=O)c1cccc(OC)c1 | 40% (active) |
| Cc1ccc(Nc2c(-c3cccc(Cl)c3)nc3cccc(C)n23)cc1 | 49% |
| NC(=O)c1cc2ccc(O)cc2oc1=O | 74% |
| COCCCn1c(SCC(=O)NCc2ccccc2)nc2c(sc3ccccc32)c1=O | 82% |
| CCc1ccc(NC(=O)CCn2nc(C)c(S(=O)(=O)N3CCCCC3)c2C)cc1 | 128% |
| CN(C)c1ccc(NC(=O)CN2CCN(CC(=O)Nc3ccc(Br)cc3)CC2)cc1 | 80% |
| COC(=O)C(C)Sc1ncnc2c1c(-c1ccccc1)cn2-c1ccc(F)cc1 (stereo not given) | 76% |
| CC(=O)Nc1ccc(NC(=O)c2nc(S(=O)(=O)Cc3ccc(F)cc3)ncc2Cl)cc1 | 32% (active) |
| Cc1nn2c(C)c(C(=O)NCC(C)c3ccccc3)cnc2c1-c1ccccc1 (stereo not given) | 101% |
| Cc1ccc(NC(=O)CSc2nc3ccc(NC(=O)CCc4ccccc4)cc3s2)cc1 | 90% |
| CCOC(=O)c1c(C)oc2ccc(N(C(=O)c3ccncc3)S(=O)(=O)c3ccc(F)cc3)cc12 | 28% (active) |
| O=C(CSc1nc2ncccc2o1)Nc1ccc(Cl)cc1F | 70% |
| CCCCOc1ccc(C2C(=O)N(C3CCCCC3)CC(=O)N2C2CCCCC2)cc1 (stereo not given) | 94% |
| COc1ccc(-c2nc3ccccc3s2)cc1NC(=O)COc1ccc(C)cc1 | 129% |

| SMILES | survival |
| --- | --- |
| Cc1ccc(Cn2c(CNS(=O)(=O)c3ccc(Cl)s3)nc3cccnc32)cc1 | 124% |
| CCCOc1ccc(CN(C(=O)c2cc(=O)c3ccc(C)cc3o2)C2CCS(=O)(=O)C2)cc1 (stereo not given) | 36% (active) |
| Cc1ccc(CCNC(=O)Cn2nc(-c3ccc(C)cc3)ccc2=O)cc1 | 0% (active) |
| Cn1cc(S(=O)(=O)c2ccccc2)c(=O)c2cc(F)c(N3CCCC3)cc21 | 123% |
| Cc1ccc2nc(-c3ccc(Cl)c(NC(=O)COc4ccc([N+](=O)[O-])cc4)c3)oc2c1 | 54% |
| O=C(NCc1ccccc1)c1cc2ccc3cccnc3c2[nH]1 | 80% |
| COc1ccccc1C(=O)Nc1nnc(S(=O)(=O)N(C)c2ccc(Cl)cc2)s1 | 95% |
| Oc1c(C(c2ccccc2)N2CCOCC2)sc2nc(-c3ccco3)nn12 (stereo not given) | 69% |
| O=C(Cn1c2ncccc2c(=O)n1-c1ccccc1)Nc1cccc(C(F)(F)F)c1 | 67% |
| Cc1ccccc1Nc1c(-c2ccc(N3CCOCC3)cc2)nc2ccccn12 | 41% (active) |
| CCOC(=O)c1cnn(-c2ccc(C(=O)Nc3ccc(OC(F)(F)F)cc3)cc2)c1N | 124% |
| Cc1nn(C(=O)c2cccc(Cl)c2)c(C)c1S(=O)(=O)N1CCOCC1 | 82% |
| COc1cc(NC(=O)CC2C(=O)N(c3ccc(Cl)cc3)C(=O)N2Cc2cccs2)cc(OC)c1 (stereo not given) | 85% |
| Cc1ccc(S(=O)(=O)c2cn(Cc3cccc(C)c3)c3cc4c(cc3c2=O)OCO4)cc1 | 101% |
| COc1cccc(-c2cc(C(F)(F)F)n3nc(-c4ccc(C)cc4)cc3n2)c1 | 142% |
| Cn1nnnc1SCCNCc1ccccc1OCc1ccc(Cl)cc1Cl | 63% |
| CC(=O)Nc1nonc1-c1nnc(SCC(=O)Nc2c(C)cccc2C)n1-c1ccccc1 | 56% |
| Cc1cccc(-n2ccnc2SCC(=O)Nc2nc3ccccc3s2)c1 | 93% |
| Cc1cc(OC(C)C(=O)N(Cc2ccco2)Cc2ccccc2F)cc(C)c1Cl (stereo not given) | 81% |
| COc1cccc(NC(=O)CCSc2nc(-c3ccco3)cc(C(F)(F)F)n2)c1 | 27% (active) |
| Cc1ccccc1C(=O)OCc1cc(=O)n2nc(C(C)C)sc2n1 | 81% |
| CCCOc1ccc(C2C(=O)N(C3CCCCC3)CC(=O)N2CCc2ccccc2)cc1OC (stereo not given) | 86% |
| CCOC(=O)N1CCc2c(sc3c2c(=O)n(Cc2ccccc2)c(=O)n3CC(=O)Nc2ccc(C)cc2C)C1 | 71% |

| SMILES | survival |
| --- | --- |
| O=C(Nc1ccc(F)c(Cl)c1)C1CCCN(c2ncnc3onc(-c4ccc(F)cc4)c23)C1 (stereo not given) | 78% |
| Cc1cccc(CCNC(=O)C2CCC(CNS(=O)(=O)c3ccccc3)CC2)c1 (stereo not given) | 77% |
| COc1cccc(CCNC(=O)c2c(O)nc3cc(C)ccn3c2=O)c1 | 82% |
| Cc1sc(-n2cccc2)c(C(C)NC(=O)Nc2cccc(C(F)(F)F)c2)c1C (stereo not given) | 23% (active) |
| Cc1ccc(Cl)cc1N1CCN(c2ncnc3onc(C)c23)CC1 | 52% (active) |
| CCC(Sc1nc2ncccc2[nH]1)C(=O)Nc1ccccc1F (stereo not given) | 112% |
| CNC(=O)c1cnc2sc(N3CCC(C)CC3)nn2c1=O | 78% |
| CCOC(=O)c1ccc(N2C(=O)c3[nH]nc(-c4ccc(OC)cc4)c3C2c2ccc(C)cc2)cc1 (stereo not given) | 81% |
| COc1cc(/C=C(\C#N)c2nc3ccccc3[nH]2)ccc1OCc1ccccc1F | 50% |
| CC(=O)c1ccc(NC(=O)CCc2c(C)nc3cc(-c4ccc(Cl)cc4)nn3c2C)cc1 | 47% |
| COc1ccc(CNC(=O)Cn2c(=O)nc(-c3ccccc3F)c3cc(Cl)ccc32)cc1 | 72% |
| CCOC(=O)c1sc2cccc(F)c2c1S(=O)(=O)N1CCN(c2cccc(Cl)c2)CC1 | 102% |
| N#Cc1c(C(F)(F)F)cc(=O)n2c1[nH]c1ccccc12 | 37% (active) |
| COc1ccccc1NC(=O)C1=C(C)Nc2sc(C#N)c(N)c2C1c1ccco1 (stereo not given) | 76% |
| COc1ccc(C)cc1NC(=O)Nc1cc(C(=O)NCc2ccc(C)cc2)ccc1N1CCCC1 | 82% |
| Cc1ccc(C)c(CN2C(=O)c3ccccc3S(=O)c3ccc(C(=O)NCc4ccco4)cc32)c1 (stereo not given) | 72% |
| COc1ccc(/C=C/c2nc(-c3ccccc3O)n(-c3ccccc3)n2)cc1OC | 13% (active) |
| CC(C)(C)NS(=O)(=O)c1ccc2nc(NC(=O)c3cccnc3)sc2c1 | 86% |
| Cn1c(=O)c2c(-c3ccc(Br)cc3)n(Cc3ccc(F)cc3)cc2n(C)c1=O | 49% (active) |
| CC(C)CC1CC(C)(C(=O)CSc2n[nH]c(-c3ccccc3)n2)OC1=O (stereo not given) | 80% |
| Cc1ccc(NC(=O)CN(C)S(=O)(=O)c2ccc3c(c2)CCC(=O)N3)c(C)c1 | 85% |
